From PubChem BioAssay AID2685 (National Center for Advancing Translational Sciences (NCATS), 2010)
“And” between values parts separate entries of the source, which are not always exact repeats. Identical values can stand only once. Hit rate of the full screen: of about 320,000 compounds, about 2,100 (0.66%) were called active. Roughly 53% stayed inconclusive and do not appear here. The call rests on the fitted dose curve; in most records, active means well fitted inhibition curve with a large enough effect in the signal ratio, with a control signal flat (not every such curve was filed as active); inconclusive means small, poorly fitted or top-dose-only effect, or effect the other way, or a change in a side signal; inactive means flat fitted curve, though single readings scatter; the % refers to the signal ratio. Shown is part of a subset that was picked to be rich in actives.

Assay: qHTS Assay for Lipid Storage Modulators in Drosophila S3 Cells;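 on cell number change: cells counted by Cell Tracker Red CMTPX staining in the red channel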; on lipid storage change, negative = inhibition: on the % scale 0 is the no-effect control and ±100 the full control effect
Conditions: BODIPY lipid droplet fluorescence, 18-24 h, cells fed with added oleic acid; cell number change: measured here: cell count max response; series mostly up to 46.1 µM
Text: NIH Molecular Libraries Probe Production Centers Network [MLPCN] NIH Chemical Genomics Center [NCGC] MLPCN Grant: 1 R03 MH085686-01 Assay Submitter (PI): Beller, Mathias; Max-Planck-Institut fur Biophysikalische Chemie NCGC Assay Overview: Storing lipids as a reservoir for energy or the anabolism of elementary metabolites is a common feature of probably all cells and is conserved from bacteria to humans. The universal cellular lipid storage organelle is the so-called lipid storage droplet (LD). Although ubiquitous, LDs share a simple structure composed of a hydrophobic core that harbors the storage lipids, which is shielded by a droplet-specific phospholipid monolayer to which proteins are attached. The current model of LD biogenesis involves an incorporation of the lipid core into the membrane leaflets of the endoplasmic reticulum (ER) followed by a subsequent budding-like maturation of a LD, which ultimately pinches off. Once released, LD volume can increase by localized lipogenesis or fusion of existing droplet. Storage lipids are re-mobilized enzymatically by lipase activity. Lipase regulation in the adipocyte is heavily studied and involves multiple components including catecholamine signaling, the LD-associated proteins Perilipin and comparative gene identification (CGI-58) and at least two lipases named hormone sensitive lipase (HSL) and adipocyte triglyceride lipase (ATGL). LD regulation outside of the adipocyte is poorly understood and only few components are known. However, there is an urgent need to learn more about ectopic fat depots as mislocalized storage of lipids, for example in the liver or muscle, is an eminent health problem associated with insulin resistance or the metabolic syndrome. We developed a laser-scanning cytometer assay to enable 1,536-well screening and combined the results of the small molecules screen with an RNAi database based on lipid storage.
Triacsin C (Sigma-Aldrich T-4540), an inhibitor of long-chain fatty acyl CoA synthetase that blocks synthesis of triglycerides, was used as a positive control for lipid under-storage. A total of 23 nL of compound solution of different concentrations were transferred to the assay plates using a Kalypsys pin tool equipped with a 1,536-pin array containing 10-nL slotted pins (FP1S10, 0.457-mm diameter, 50.8 mm long; V&P Scientific). One microliter of oleic acid (400 uM) was added, and the plate was lidded with stainless steel rubber gasket lined lids containing pinholes. […] Fluorescence was detected by excitation of the fluorophores with a 488-nm laser on an Acumen Explorer (TTP Lab Tech). The total intensity in channel 2 (500-530 nm) reflected lipid droplet accumulation. Cells were detected using channel 3 (575-640 nm) with 5-um width and 100-um depth filters. The ratio of the number of objects in PMT channel 2 over the number of objects in PMT channel 3 was also calculated. Percent activity was computed relative to an internal control (100% inhibited lipid droplet deposition due to the presence of 20 uM Triacsin C), which was added to 32 wells/plate.
Potency means the concentration at half of the fitted maximal effect.

SMILES	Potency	cell number change	lipid storage change, negative = inhibition
CN(CC(=O)Nc1ccc(Cl)cc1)CC(=O)Nc1ccc(C(N)=O)cc1	inactive	-11%	
O=S(=O)(Nc1cccnc1)c1ccc(Br)c2ccccc12	7.31 µM (active)	-5.22%	
Nc1c(-c2ccccc2)sc2ccc3ccccc3[n+]12	1.3 µM (active)	7.96%	
CC(C(=O)O)c1cccc(C(=O)c2ccccc2)c1 (stereo not drawn)	23% and -14%		
CCN(C(=O)CN1C(=O)/C(=C/c2ccccc2)SC1=S)C1CCS(=O)(=O)C1 (stereo not drawn)	inactive	-6.26%	
CC1=C(C(=O)OCC(C)C)[C@]23C(=O)c4ccccc4[C@@]2(O1)OC(N)=C3C#N	inactive	-12%	
CCCS(=O)(=O)c1nc(S(=O)(=O)c2ccc(C)cc2)c(N2CC(C)OC(C)C2)s1 (stereo not drawn)	18.4 µM (active)	-24.5%	
Cc1[nH]c2ccccc2c1C(=O)C(=O)N1CCN(c2ccccc2)CC1	inactive	8.19%	
COc1ccc(CNC(=O)c2ccc(Cl)c(S(=O)(=O)N3CCOCC3)c2)cc1OC	1.64 µM (active)	-21%	
Cn1c2ccc(Br)cc2c2nnc(SCC(=O)O)nc21	inactive		
CC(=O)Oc1ccc(C(=O)Nc2ccc(S(=O)(=O)N3CCOCC3)cc2)cc1	inactive	-28%	
O=C(CN1C(=O)c2ccccc2C1=O)OCCOCCN=C1NS(=O)(=O)c2ccccc21	inactive	10.2%	
Cc1ccc(NC(=O)CN2C(=O)NC(Cc3ccccc3)C2=O)cc1 (stereo not drawn)	inactive	2.72%	
O=C(Nc1cccc(C(F)(F)F)c1)c1cccnc1NCCO	9.2 µM (active)	17.5%	
CCCCCn1c(=O)[nH]c2cc(C(=O)N3CCN(CC)CC3)ccc2c1=O	inactive		
CCNC(=O)NC(=O)C(C)OC(=O)CCCc1nc2ccccc2s1 (stereo not drawn)	inactive	2.05%	
CCC(C)c1ccc(S(=O)(=O)N2CCN3CCCC3C2)cc1 (stereo not drawn)	inactive	-6.32%	
CCc1cccc(OCC(=O)Nc2ccccc2N2CCCC2)c1	inactive	-24.4%	
CCC(C(=O)NC1CCCCC1)N(Cc1cccs1)C(=O)c1snc(C(N)=O)c1N (stereo not drawn)	inactive		
CN(CC(O)COc1ccc2ccccc2c1)C1CCCCC1 (stereo not drawn)	inactive	-0.529%	
Cc1ccc(N(C(=O)CCC(=O)Nc2cc(C)on2)C(C(=O)NC2CCCC2)c2ccccc2)cc1 (stereo not drawn)	inactive	-13.1%	

SMILES	Potency	cell number change	lipid storage change, negative = inhibition
COc1cccc(/C=C2\SC(=O)N(CC(=O)NC3CCS(=O)(=O)C3)C2=O)c1 (stereo not drawn)	inactive	0.472%	
FC(F)(F)c1cccc(NC(=S)NCC(c2cccnc2)N2CCOCC2)c1 (stereo not drawn)	inactive	-6.8%	
COCCOC(=O)c1c(C)oc2ccc(OC(=O)c3ccc4c(c3)OCO4)cc12	inactive		
CC(C)C(c1nnnn1C1CCCCC1)N1CCc2ccccc21 (stereo not drawn)	inactive	19.2%	
Cn1c2ccccc2c(=O)c2ccc(C#Cc3ccccn3)cc21	14.6 µM (active)	-26.5%	
CCCn1c(-c2ccc(OC)cc2)nc2c(=O)n(C)c(=O)[nH]c21	29.1 µM (active)	11.6%	
CCNC(=O)CN(CCc1ccccc1)S(C)(=O)=O	inactive	-1.75%	
COc1cc(C(C[N+](=O)[O-])c2c(C)[nH]c3ccccc23)ccc1O (stereo not drawn)	inactive	20.5%	
CCc1nnc(SCC(=O)Nc2nccs2)n1CC	inactive	1.52%	
O=C1CC(c2ccco2)CC(O)=C1C=Nc1cc(Cl)ccc1Cl (stereo not drawn)	inactive	10.5%	
COc1ccc(NC(=O)C2CCN(S(=O)(=O)c3c(C)noc3C)CC2)cc1OC	inactive	0.165%	
Cc1ccc(NC2OC(CO)C(O)C2O)cc1[N+](=O)[O-] (stereo not drawn)	inactive	-2.09%	
CCc1[nH]nc(C(=O)N2CCCC(Nc3cccc(F)c3)C2)c1C (stereo not drawn)	inactive	0.697%	
CCOc1ccc(S(=O)(=O)N2CCC(C(=O)NCC3CCCO3)CC2)cc1Cl (stereo not drawn)	inactive	20.5%	
Cc1noc(C)c1S(=O)(=O)N(CC(=O)O)c1ccc2c(c1)OCO2	inactive		
OCC1(CCOc2ccccc2)CCN(Cc2ccccc2OC(F)F)CC1	inactive	9.07%	
CCO[C@H]1OC(C(=O)N2CCCCCCC2)=C[C@@H](c2ccccc2)[C@@H]1CCCO	inactive	-2.78%	
CC12CCC(C(=O)Nc3ccccc3)(C(Br)C1=O)C2(C)C (stereo not drawn)	inactive	-7.13%	
COCc1c(C(=O)N/N=C/c2cccc3ccccc23)nnn1-c1nonc1N	inactive	13.5%	
COc1cc(OC)cc(C(=O)Nc2ccc(C(=O)c3ccncc3)cc2)c1	inactive	2.59%	
COc1cccc(CNC(=O)CC2Sc3ccccc3NC2=O)c1 (stereo not drawn)	inactive		

SMILES	Potency	cell number change	lipid storage change, negative = inhibition
CCOC(=O)COc1ccc(C)cc1-c1ccno1	inactive		
CSc1ccc(-c2nc(CSCC(=O)NCCCN3CCCC3=O)c(C)o2)cc1	1.84 µM (active)		
COc1ccc(Nc2nnc(SCC(=O)Nc3ccc4[nH]c(=O)[nH]c4c3)s2)cc1	inactive	-17.1%	
COC(=O)C1CCN(C(=O)C23CCC(C)(C(=O)O2)C3(C)C)CC1 (stereo not drawn)	inactive		
CN(CC(=O)Nc1ccc(F)cc1)C(=O)c1ccc(N2C(=O)CCC2=O)cc1	inactive	5.41%	
COc1cccc(NC(=O)CN(C)C(=O)C(C)Sc2ccccc2)c1 (stereo not drawn)			4.76% [at 0.0737 µM] (inactive)
COc1ccc(C(C(=O)NCCC(C)C)N(CCO)C(=O)c2snc(C(N)=O)c2N)cc1 (stereo not drawn)	inactive	-7.09%	
CC1CCCN(S(=O)(=O)c2ccc(NC(=O)CNC3CCCC3)cc2)C1 (stereo not drawn)	inactive	-7.89%	
CC1CCCCC1NC(=O)CN1C(=O)NC(Cc2ccccc2)(Cc2ccccc2)C1=O (stereo not drawn)	inactive	27.7%	
Cc1c(C(=O)N(Cc2ccccc2)C2CCS(=O)(=O)C2)oc2ccccc12 (stereo not drawn)	inactive	19%	
O=C(CCCCCn1c(=O)[nH]c2ccsc2c1=O)N1CCCCC1	inactive	-7.73%	
O=C(O)Cn1cc(C(=S)N2CCOCC2)c2ccccc21	23.1 µM (active)	-0.629%	
Cc1ccc2[nH]c(=O)c(CN(C)C(=O)c3cccs3)cc2c1	inactive	-11.8%	
CCC(Sc1nc2ccccc2o1)C(=O)O (stereo not drawn)	inactive	11.5%	
O=C(c1ccccc1)N1CCN(S(=O)(=O)N2CCCCCC2)CC1	inactive	22.9%	
O=C(CC(NC(=O)c1ccccc1Cl)c1ccccc1)NCCc1ccc(Cl)cc1 (stereo not drawn)	inactive	10.1%	
O=C(NCN1CCc2ccccc2C1)c1ccccc1	inactive	0.788%	
O=C(C1CCC1)N1CCN(c2ccc(C(F)(F)F)cc2[N+](=O)[O-])CC1	0.58 µM (active)	4.32%	
O=C(CCN1C(=O)[C@@H]2Cc3ccccc3CN2C1=O)N[C@H](C(=O)O)c1ccccc1	inactive	8.94%	
COc1ccc(NC(=O)CN2C(=O)CC(C)S(=O)(=O)c3ccccc32)cc1 (stereo not drawn)	inactive	4.2%	
